Records with an inconclusive call do not appear. A call without a number means that no potency is given here. Calls of active or inactive are those of the source. Unless noted, calls come from the whole dose curve; as a rule, active = well fitted curve in the direction sought with a large enough effect; inconclusive = small, poorly fitted or top-dose-only effect, or another doubt; inactive = no such curve, though single readings can be large; an effect the other way counts as inactive or inconclusive.
Key:
[1] = target: Aldehyde dehydrogenase, mitochondrial (Homo sapiens) (UniProt P05091); experiment: qHTS for Inhibitors of the Aldehyde Dehydrogenase Family (ALDH2) Confirmatory screens (AID 2061303; active = well fitted inhibition curve with a large enough effect; title and protocol of this record describe different tests; note: nearly all actives have a fitted effect of over 45% in size)
[2] = qHTS for Inhibitors of the Aldehyde Dehydrogenase Family (ALDH1A2, ALDH1A3, ALDH2, ALDH3A1) (AID 2061307); note: nearly all actives have a fitted effect of over 50% in size
[3] = target: Aldehyde dehydrogenase, mitochondrial (Homo sapiens) (UniProt P05091); experiment: qHTS for Inhibitors of the Aldehyde Dehydrogenase Family (ALDH2) Primary screen (AID 2061308); note: nearly all actives have a fitted effect of over 55% in size
[4] = target: Retinaldehyde dehydrogenase 3 (Homo sapiens) (UniProt P47895); experiment: qHTS for Inhibitors of the Aldehyde Dehydrogenase Family (ALDH1A3) Confirmatory screens (AID 2061311); note: nearly all actives have a fitted effect of over 60% in size; note: potency is the fitted concentration of half-maximal effect
[5] = target: Retinal dehydrogenase 2 (Homo sapiens) (UniProt O94788); experiment: qHTS for Inhibitors of the Aldehyde Dehydrogenase Family (ALDH1A2) Confirmation screens (AID 2061314); note: nearly all actives have a fitted effect of over 65% in size; note: potency is the fitted concentration of half-maximal effect
[6] = target: Retinaldehyde dehydrogenase 3 (Homo sapiens) (UniProt P47895); experiment: qHTS for Inhibitors of the Aldehyde Dehydrogenase Family (ALDH1A3) Primary screen (AID 2061315)
[7] = target: Aldehyde dehydrogenase 1A1 (Homo sapiens) (UniProt P00352); experiment: qHTS for Inhibitors of the Aldehyde Dehydrogenase Family (ALDH1A1) Confirmatory screens (AID 2061316); note: nearly all actives have a fitted effect of over 65% in size; note: potency is the fitted concentration of half-maximal effect

Compound | Potency [1] | Potency [2] | Potency [3] | Potency [4] | Potency [5] | Potency [6] | Potency [7]
Fc1cc(Nc2nc(-c3ccncc3)nc3ccccc23)ccc1N1CCCCC1 | inactive | inactive | inactive | 11.3 µM (active) | 0.712 µM (active) | inactive | 3.57 µM (active)
Cc1ccc(OCCn2c(CCNC(=O)c3cccc(Cl)c3)nc3ccccc32)cc1 | inactive | inactive | inactive | inactive | inactive | inactive | 
N#Cc1nc(NCCO)nc(Nc2ccccc2)n1 | inactive | inactive | inactive | inactive | inactive | inactive | inactive
O=C(NC1CCCc2c1cnn2-c1ccc(F)cc1F)c1ccncc1 (stereo not drawn) | inactive | inactive | inactive | inactive | inactive | inactive | 
O=C1CCCC2=C1C(c1cccnc1Cl)N=C(Nc1nc3ccccc3o1)N2 (stereo not drawn) | inactive | inactive | inactive | inactive | 22.5 µM (active) | inactive | 
COc1cccc(OC2=NS(=O)(=O)c3ccccc32)c1 | inactive | inactive | inactive | inactive | inactive | inactive | 
O=C(C1CCN(c2nc(-c3ccc(Br)cc3)cs2)CC1)N1CCNCC1 | inactive | inactive | inactive | inactive | inactive | inactive | 25.2 µM (active)
O=C1NS(=O)(=O)c2cc3c(cc21)C(=O)NS3(=O)=O | inactive | inactive | inactive | inactive | inactive | inactive | 
Cc1ccc(CNc2ccc(N3CCNCC3=O)cc2)cc1 | inactive | inactive | inactive | 14.2 µM (active) | 10.1 µM (active) | inactive | 
c1cncc(CNc2ncnc3ccc(-c4ccoc4)cc23)c1 | inactive | inactive | inactive | inactive | inactive | inactive | 
